Growth data for eight molecules are collected here from PubChem BioAssay (NCI).

This is part of a sample that, as a whole, favours compounds with a hit. Of some 83,000 tested, about 20% had one in any assay.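 Compound tested at a single concentration for 48 hours in 96-well plates; a percent growth value below 10 was scored as active.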 A number with no mark means an inactive call. Activity calls are given as the source filed them.

Among the test systems are NCI-H23 lung; NCI-H226 lung; NCI-H322M lung; HOP-62 NSCLC; NCI-H460 lung; HOP-92 NSCLC; NCI-H522 lung; A549/ATCC NSCLC; 786-0 renal; COLO 205 colon; DU-145 prostate; K-562 leukemia; MALME-3M melanoma; MDA-MB-231 breast; SF-268 CNS; SF-295 CNS; SF-539 CNS; UACC-257 melanoma; M14 melanoma.
Common to all, as to test: NCI-60 one-dose screen, 48 h (100 = growth as untreated, 0 = no growth, -100 = all killed)
What all share (details): 10 µM

Take `CCCn1c(=O)c2[nH]c(-c3ccc(OCc4nc5ccccc5[nH]4)cc3)nc2n(CCC)c1=O`: the growth was 32.5% in the assay with NCI-H23 lung; -30.3% (active) with NCI-H226 lung; 59.7% with NCI-H322M lung; 22.2% in the assay on HOP-62 NSCLC; 6.69% (active) in the assay on NCI-H460 lung; -6.45% (active) in the assay with HOP-92 NSCLC. In addition, the growth with NCI-H522 lung is 20.9%; with A549/ATCC NSCLC, 38.6%; with 786-0 renal, -48.5% (active); with COLO 205 colon it was 89.1%; in the assay with DU-145 prostate it was 54%; with K-562 leukemia it was 76%. The growth in the assay with MALME-3M melanoma was -36.4% (active); in the assay on MDA-MB-231 breast it was -42.6% (active); in the assay with SF-268 CNS, 38%; with SF-295 CNS, 37.4%; in the assay with SF-539 CNS it was -44.3% (active); in the assay on UACC-257 melanoma it was 82.3%. The growth in the assay on M14 melanoma was 73.7%.
Consider `COc1ccc(-c2c(N)c(=O)n(C)c3ccccc23)cc1`, for which the growth is 67.7% with NCI-H23 lung; 46.5% with NCI-H226 lung; 77% in the assay on NCI-H322M lung; 75.3% with HOP-62 NSCLC; 88.1% in the assay with NCI-H460 lung; 9.05% (active) with HOP-92 NSCLC. The growth is 61.1% in the assay with NCI-H522 lung; 92.1% in the assay on A549/ATCC NSCLC; 73.5% in the assay on 786-0 renal; 103% in the assay on COLO 205 colon; 83.2% in the assay with DU-145 prostate; 46.8% in the assay with K-562 leukemia. The growth was 70.6% in the assay on MALME-3M melanoma; 49.5% in the assay on MDA-MB-231 breast; 66% in the assay with SF-268 CNS; 75.2% in the assay with SF-295 CNS; 80.6% with SF-539 CNS; 92.9% with UACC-257 melanoma. In addition, the growth with M14 melanoma is 70.6%.
As to `O=C(NO)c1ccc(CNC(=O)[C@H]2Cc3c([nH]c4ccccc34)[C@H](c3ccccc3)N2)cc1`, the growth with NCI-H23 lung was 34%; in the assay with NCI-H226 lung, 64.2%; with NCI-H322M lung, 43.2%; in the assay with HOP-62 NSCLC it was 18.7%; in the assay with NCI-H460 lung, 27.7%; in the assay on HOP-92 NSCLC, -2.26% (active). For the same molecule, the growth in the assay with NCI-H522 lung was -8.88% (active); in the assay on A549/ATCC NSCLC, 50.6%; in the assay with 786-0 renal it was 53.9%; in the assay on COLO 205 colon it was -55.5% (active); in the assay on DU-145 prostate, 29.5%; in the assay on K-562 leukemia, 11.6%. Moreover, the growth in the assay with MALME-3M melanoma was 15.2%; in the assay on MDA-MB-231 breast, 7.55% (active); in the assay on SF-268 CNS, 40.3%; in the assay on SF-295 CNS, 17.7%; in the assay with SF-539 CNS it was 34%; with UACC-257 melanoma, 21.4%. Further, the growth in the assay with M14 melanoma was 27.5%.
As for `O=C(NCCCCCCCCCC[P+](c1ccccc1)(c1ccccc1)c1ccccc1)c1ccc(-n2nc(-c3ccccc3O)nc2-c2ccccc2O)cc1`, the growth was -66.8% (active) with NCI-H23 lung; -58.9% (active) with NCI-H226 lung; -91.1% (active) in the assay on NCI-H322M lung; -64.1% (active) in the assay with HOP-62 NSCLC; 8.35% (active) with NCI-H460 lung; -74.9% (active) with HOP-92 NSCLC. In addition, the growth was -78.3% (active) with NCI-H522 lung; -51.9% (active) with A549/ATCC NSCLC; -64% (active) with 786-0 renal; -83.1% (active) with COLO 205 colon; -45.8% (active) in the assay with DU-145 prostate; 6.35% (active) in the assay with K-562 leukemia. Besides, the growth was -94% (active) with MALME-3M melanoma; -73.6% (active) in the assay with MDA-MB-231 breast; -28.8% (active) with SF-268 CNS; -90.4% (active) with SF-295 CNS; -95.9% (active) with SF-539 CNS; -71.5% (active) in the assay on UACC-257 melanoma. Besides, in the assay on M14 melanoma, the growth was -84.9% (active).
On to `Cc1ccc(-c2nc(Nc3ccc(S(N)(=O)=O)cc3)c3ccccc3n2)cc1`, for which the growth in the assay on NCI-H23 lung was 71.2%; in the assay with NCI-H226 lung, 73.5%; with NCI-H322M lung, 53.2%; in the assay on HOP-62 NSCLC, 66.7%; in the assay with NCI-H460 lung, 22.4%; in the assay with HOP-92 NSCLC it was 36.4%. For the same molecule, the growth is 77.3% with NCI-H522 lung; 51.7% with A549/ATCC NSCLC; 14.2% with 786-0 renal; 82.9% in the assay on COLO 205 colon; 56.6% in the assay on DU-145 prostate; 6.36% (active) in the assay with K-562 leukemia. In addition, the growth is 98.8% in the assay with MALME-3M melanoma; 22.6% in the assay with MDA-MB-231 breast; 52.1% with SF-268 CNS; 24.2% in the assay on SF-295 CNS; 37% in the assay on SF-539 CNS; 93.9% with UACC-257 melanoma. For the same molecule, in the assay on M14 melanoma, the growth is 22.9%.
Regarding `COC(=O)c1c(C(=O)OC)c2n(c1C)[C@@H]([C@@H](C)[C@H]1CC[C@H]3[C@@H]4CCC5=CC(=O)CC[C@]5(C)[C@H]4CC[C@]13C)SC2`, the growth with NCI-H23 lung is 25%; with NCI-H226 lung it was 15.7%; with NCI-H322M lung, 72.8%; in the assay on HOP-62 NSCLC it was 64.1%; in the assay on NCI-H460 lung it was 25.1%; in the assay with HOP-92 NSCLC, 26.3%. Moreover, the growth was 23.1% in the assay with NCI-H522 lung; 37.1% in the assay with A549/ATCC NSCLC; 73.4% with 786-0 renal; 16% in the assay with COLO 205 colon; 57.8% in the assay on DU-145 prostate; 15.7% in the assay on K-562 leukemia. The growth in the assay on MALME-3M melanoma was 62.5%; in the assay on MDA-MB-231 breast, 56.7%; in the assay with SF-268 CNS, 56.4%; with SF-295 CNS, 24.7%; with SF-539 CNS it was 59%; with UACC-257 melanoma, 19.5%. The growth in the assay with M14 melanoma was 25.2%.
Regarding `CN(C)c1ccc(/C=C/C(=O)c2ccc(NC(=O)CN3C(=O)NC(C)(c4ccccc4)C3=O)cc2)cc1` (configuration not stated), the growth in the assay with NCI-H23 lung is 66%; in the assay on NCI-H226 lung, 53.2%; with NCI-H322M lung, 88.8%; in the assay on HOP-62 NSCLC, 88.9%; in the assay with NCI-H460 lung, 73.7%; in the assay with HOP-92 NSCLC, 65.3%. Moreover, the growth in the assay with NCI-H522 lung was 78.3%; with A549/ATCC NSCLC it was 56.5%; with 786-0 renal, 29.8%; with COLO 205 colon it was 110%; in the assay on DU-145 prostate it was 75.3%; with K-562 leukemia, 27.9%. For the same molecule, the growth with MALME-3M melanoma was 80.3%; in the assay on MDA-MB-231 breast, 68.1%; in the assay with SF-268 CNS, 57.9%; in the assay on SF-295 CNS, 54.9%; with SF-539 CNS, 55.2%; in the assay with UACC-257 melanoma, 62.9%. Moreover, the growth in the assay on M14 melanoma is 51.5%.
With `COC1=C[C@@]23CCC(=O)N2CCc2cc4c(cc2[C@H]3[C@H]1OC(=O)C(C)(C)O)OCO4`, the growth in the assay on NCI-H23 lung is 95.6%; in the assay on NCI-H226 lung, 93.2%; in the assay with NCI-H322M lung, 101%; in the assay on HOP-62 NSCLC it was 89.2%; with NCI-H460 lung, 115%; in the assay on HOP-92 NSCLC, 92%. Further, the growth with NCI-H522 lung is 95.6%; in the assay with A549/ATCC NSCLC it was 102%; in the assay with 786-0 renal, 95.7%; in the assay on COLO 205 colon, 120%; in the assay on DU-145 prostate, 108%; with K-562 leukemia it was 107%. Also, the growth with MALME-3M melanoma was 102%; with MDA-MB-231 breast, 94.9%; in the assay with SF-268 CNS, 104%; in the assay with SF-295 CNS it was 95.8%; in the assay on SF-539 CNS it was 93.6%; in the assay with UACC-257 melanoma, 104%. The growth in the assay on M14 melanoma was 102%.
